Y pestis TopoI – blocks Yersinia pestis topoisomerase I activity; Y. pestis Topo-I cleavage product accumulation, plate reader; activity, % at 10 µM; 0.064% of 360,000 active; AID 504884; in the data active = activity above about 50%, passing the limit was not always enough
BioA inh – inhibitors of Mycobacterium tuberculosis BioA enzyme. inhibition, % at 9.99 µM. purified M. tuberculosis BioA enzyme, plate reader. AID 602481. 0.096% of 360,000 active; in the data active = inhibition above about 40%
VHR inh abs – inhibitors of human VHR1 phosphatase (DUSP3). inhibition, % at 13.3 µM. recombinant VHR phosphatase, pNPP absorbance. AID 1654. 0.52% of 290,000 active; in the data active = inhibition above about 50%
TcdB inh – inhibitors of Clostridioides difficile toxin B glycohydrolase; TcdB glycohydrolase enzymatic assay, plate reader; inhibition, % at 9.99 µM; 0.24% of 350,000 active; in the data active = inhibition above about 10%
BH1578 lux ind – induces V. cholerae light production without autoinducers; 0.16% of 350,000 active; V. cholerae BH1578 lux reporter, luminescence, 6 h; activation, % at 18.7 µM; AID 588436; in the data active = activation mostly above about 9.7%, no sharp cut-off
An asterisk follows results filed as active; i = inactive; nt = not tested or not shown; ! = a repeat was not active. An excerpt weighted towards active compounds, which were near 0.73% of everything screened.

SMILES | Y pestis TopoI | BioA inh | VHR inh abs | TcdB inh | BH1578 lux ind
CCCN(CCC)CCCNC(=O)c1cn(CCOC)c(=O)c2c1c1ccccc1n2C | 2 | -1 | 4 | nt | i
C[C@@H]1CCCCO[C@@H](CN(C)CC2CC2)[C@H](C)CN([C@@H](C)CO)C(=O)c2cc(NC(=O)CCCN(C)C)ccc2O1 | nt | nt | nt | -1 | nt
C[C@H]1CN([C@@H](C)CO)C(=O)c2cc(-c3cccc(F)c3)cnc2O[C@H]1CN(C)Cc1cccc(F)c1 | nt | 3 | nt | nt | nt
COc1ccc(CN(C)C[C@H]2OCCCC[C@H](C)Oc3ccc(NC(=O)Nc4ccc(OC)cc4)cc3C(=O)N([C@@H](C)CO)C[C@@H]2C)cc1 | nt | 0 | nt | 0 | nt
CCc1ccc(NC(=O)C2=CC(c3ccc(OC)cc3)=NS(=O)(=O)N2C)cc1 | 1 | 1 | -14 | 76* | 0
CCn1c(C)nc2cc(C(=O)N/N=C/c3ccc(OC)c(O)c3)ccc21 | -7 | nt | 5 | 11* | 0
C[C@@H]1C=C[C@](Cc2ccccc2)(C(=O)NCC2CC2)N1C(=O)c1ccccc1 | -5 | -1 | 8 | 11* | i
CO[C@@H](CN(C)S(=O)(=O)c1ccc(Cl)cc1)[C@H](C)CN(C(=O)Nc1ccccc1F)[C@H](C)CO | nt | -1 | nt | 0 | nt
O=C(C[C@H]1CC[C@H]2[C@@H](COC[C@H](O)CN2S(=O)(=O)c2ccccc2)O1)NCc1ccc2c(c1)OCO2 | nt | 1 | nt | 0 | nt
Cn1c2c(c(=O)[nH]c1=O)C(c1ccc(O)cc1)C1=C(N2)c2ccccc2C1=O (stereo not drawn) | -4 | 4 | 6 | -2 | 25*
CCCC(=O)N1CCN(Cc2ccc3c(c2)OCO3)CC1 | 1 | 1 | 10 | nt | 0
CC1Cn2c(nc3sc4c(c3c2=O)CC(C)(C)OC4)N1CCO (stereo not drawn) | -5 | 1 | 53* | 0 | 1
O=C(Nc1cccc(Cl)c1)N(CCCN1CCOCC1)Cc1ccccc1F | 2 | 15 | 17 | 1 | 0
COc1ccc(C(=O)NNS(=O)(=O)c2ccccc2)cc1 | -12 | -3 | 2 | -6 | i
Cc1ccc(C)c(-c2ccc(=O)n(Cc3cccc(Br)c3)n2)c1 | 41 | -3 | 53* | 1 | -1
Cc1ccc(S(=O)(=O)Oc2ccc(/C=N/NC(=O)c3nn(C)cc3[N+](=O)[O-])cc2)cc1 | 22 | nt | -5 | 14* | 0
COc1cc(C(=O)Nc2scc(-c3ccccc3)c2C(=O)O)cc(OC)c1OC | 9 | 2 | 14 | 13* | i
COc1cccc(C(=O)Nc2ccc3c(c2)C(=O)N(C)[C@H]2CC[C@@H](CC(=O)NCC4CC4)O[C@@H]2CO3)c1 | nt | 1 | nt | 0 | nt
CN(C)C1=NC[C@H](Cc2ccccc2)N1CCCCc1ccccc1 | -4 | 9 | nt | -1 | 1
Cc1ccc(C)c2nc(SCC(=O)NCc3cccs3)c(C#N)cc12 | 3 | -1 | 53* | nt | 0
Cc1cc2c(c(=O)n1Cc1cccnc1)C(Cc1ccccc1)C(C#N)=C(N)O2 (stereo not drawn) | -5 | nt | 12 | nt | 0
C[C@@H]1CN([C@H](C)CO)C(=O)Cc2cc(NC(=O)Nc3cccc4ccccc34)ccc2O[C@H]1CN(C)S(=O)(=O)c1cn(C)cn1 | nt | 0 | nt | 0 | nt
Cc1ccc(OCCNC(=O)c2cc(-n3cnnc3)ccc2Cl)cc1C | 11 | 1 | 3 | nt | -7
COc1cc2nc3n(c(=O)c2cc1OC)-c1cc2ccccc2cc1C(=O)NC3Cc1ccccc1 (stereo not drawn) | 65* | 0 | nt | -2 | -1
CCC(=O)Nc1ccc2c(c1)OC[C@@H](C)N(C(=O)Cc1cccnc1)C[C@@H](C)[C@@H](OC)CN(C)C2=O | nt | 8 | nt | 0 | nt
SMILES | Y pestis TopoI | BioA inh | VHR inh abs | TcdB inh | BH1578 lux ind
C[C@H](CO)N1C[C@H](C)[C@@H](CN(C)C(=O)Nc2cccc3ccccc23)OCCCC[C@H](C)Oc2ccc(NS(=O)(=O)c3cccs3)cc2C1=O | nt | -1 | nt | -1 | nt
CCN(CC)S(=O)(=O)c1ccc(NC(=O)c2ccc(NS(C)(=O)=O)cc2)cc1 | 5 | -2 | 0 | nt | i
Cc1c(OCC(=O)C(C)(C)C)ccc2c(-c3ccccc3)cc(=O)oc12 | 51* | 6 | 6 | -11 | -1
O=c1oc2ccccc2n1Cc1ccccc1 | 7 | nt | -13 | 0 | i
O=C(NCc1ccccc1Cl)C1CCN(S(=O)(=O)N2CCCCCC2)CC1 | 7 | 0 | 54* | nt | 0
O=C(C[C@H]1CC[C@H]2[C@@H](COC[C@H](O)CN2C(=O)Nc2ccc(F)cc2)O1)NCCCN1CCOCC1 | nt | -2 | nt | -1 | nt
CC(C)NC(=O)N(C)C[C@@H]1Oc2ccc(NC(=O)Nc3ccc4c(c3)OCO4)cc2C(=O)N([C@@H](C)CO)C[C@H]1C | nt | -3 | nt | -1 | nt
O=[N+]([O-])c1c(Nc2ccccc2O)ccc2nonc12 | -3 | 3 | 16 | 13* | 0
COc1ccc(-c2cc(CCCC(=O)N3CCN(c4ccc(OC)cc4)CC3)no2)cc1 | 6 | 0 | 25 | 0 | -2
CCC(=O)Nc1ccc2c(c1)OC[C@@H](C)N(C(=O)NC(C)C)C[C@H](C)[C@H](OC)CN(C)C2=O | nt | -2 | nt | 15* | nt
COc1cc(CCNC(=O)c2ccccc2NC(=O)C2=C(C)OCCS2)cc(OC)c1OC | 11 | 3 | 65 | 2 | -1
Cc1ccc(-c2cc(C(=O)Nc3ccc(S(=O)(=O)Nc4onc(C)c4C)cc3)c3ccccc3n2)cc1 | 17 | nt | 54* | 2 | i
CS(=O)(=O)N(CC(=O)Nc1ccc(S(=O)(=O)N2CCOCC2)cc1)c1ccccc1Br | 6 | 0 | 29 | 32* | 0
CCCCn1c(N)c(Sc2ccccc2[N+](=O)[O-])c(=O)[nH]c1=O | 0 | 1 | 51* | -1 | -4
COc1ccc(CCNC(=O)CCCn2nc(C)n3ccnc3c2=O)cc1OC | -2 | 0 | -2 | 14* | 0
OCC1(CC2CCCCO2)CCN(C/C=C/c2ccccc2)CC1 (stereo not drawn) | 1 | -1 | -4 | 1 | 0
CC12CCC(=O)N1C(C(=O)OCc1c(Cl)cccc1Cl)CS2 (stereo not drawn) | 23 | 1 | 10 | 12* | -16
CCN(CC)Cc1c[nH]c2c(C(=O)OC)cccc12 | 1 | -3 | 25 | 1 | 17*
COc1ccc(Cc2nnc(NC(=O)C3CC(=O)N(c4ccccc4)C3)s2)cc1OC (stereo not drawn) | 20 | 1 | 58* | 1 | 0
C[C@H](CO)N1C[C@H](C)[C@@H](CN(C)CC2CCCCC2)Oc2ccc(NC(=O)CCN3CCOCC3)cc2C1=O | 23 | -2 | nt | 10*! | i
COc1c2ccc(C(=O)NCCCCc3ccccc3)cc2nn1C | 4 | -1 | -24 | 14* | 6
CCOC(=O)C1=C(CN2CCN(C(=O)c3ccco3)CC2)NC(=O)NC1c1ccc(OC(C)C)cc1 (stereo not drawn) | 25 | 44* | 8 | 2 | 0
Cc1ccc(S(=O)(=O)Nc2nc3ccccc3nc2N2CCN(c3ccccc3F)CC2)cc1 | 1 | 1 | 50* | nt | i
CCOC(=O)C(=O)NNc1ccc(Cl)cc1 | -1 | nt | 24 | 47* | i
Cc1nn(C)c(C(=O)N/N=C/c2cccnc2)c1Cl | 7 | 44* | 2 | 0 | i
CNC(=O)C[C@@H]1CC[C@@H]2[C@H](COC[C@@H](O)CN2Cc2ccc(C(F)(F)F)cc2)O1 | nt | -1 | nt | 0 | nt
CN(C)C(=O)c1ccc(-c2ccc3n(c2=O)C[C@@H]2[C@@H](CO)[C@H](C(=O)NCCc4ccccc4)N[C@H]32)cc1 | nt | 0 | nt | 0 | nt

Screening results deposited in PubChem BioAssay by several laboratories.
